Screening results deposited in PubChem by Johns Hopkins Ion Channel Center.
KCNQ2 inh = KCNQ2 (rat) channel inhibition; CHO-K1 KCNQ2, FluxOR thallium flux, 20 min; hits give low values; AID 2156; actives 1.1% (n = 310,000); B-score at 10 µM;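 active means fluorescence ratio B-score at most minus 3 library SDs, with starting brightness B-score within 2 library SDs, cut at about -5.5 in these data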
KCNQ2 pot = enhances the rat KCNQ2 potassium channel. O88943. CHO-K1 KCNQ2, FluxOR thallium flux fluorescence; hits give high values. B-score at 10 µM. actives 0.54% (n = 310,000);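 active means fluorescence ratio B-score at least 3 SD of library B-scores, with initial fluorescence B-score within 3 of them, cut at about 5.3 in these data; same plate scores as AID 2156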;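 further: B-score of peak minus minimum over baseline fluorescence ratio after K+ and Tl+ stimulus; positive B-score means potentiation of KCNQ2 with more thallium influx and brighter signal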
Kir21 confirm = confirmation of mouse Kir2.1 potassium channel inhibitors. Kir2.1-expressing cells, FluxOR thallium flux fluorescence; hits give low values. shares compounds with KCNQ2 pot. AID 2032. actives 41% (n = 2,300). Tl flux remaining, % of negative control (hits give low values), % at 10 µM;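 active means Primary-screen hit whose thallium flux fell at least 3 control SD below untreated wells in both duplicates, with normal baseline fluorescence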;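 further: 0% = blank wells without stimulus and 100% = stimulated no-compound controls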
Target sequence (P35561 whole entry, looked up): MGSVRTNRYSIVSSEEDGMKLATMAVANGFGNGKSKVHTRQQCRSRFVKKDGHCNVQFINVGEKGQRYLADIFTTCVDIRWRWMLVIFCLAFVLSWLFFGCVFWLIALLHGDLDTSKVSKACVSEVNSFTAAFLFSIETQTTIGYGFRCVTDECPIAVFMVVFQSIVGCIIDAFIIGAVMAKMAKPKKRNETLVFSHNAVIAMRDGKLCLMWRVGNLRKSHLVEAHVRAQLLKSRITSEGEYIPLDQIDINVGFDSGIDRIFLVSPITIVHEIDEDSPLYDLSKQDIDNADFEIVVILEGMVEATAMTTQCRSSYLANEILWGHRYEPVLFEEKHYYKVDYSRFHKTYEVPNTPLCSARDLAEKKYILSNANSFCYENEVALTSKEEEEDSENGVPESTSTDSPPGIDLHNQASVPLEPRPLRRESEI
HEK293 ctr = counter-screen for Kir2.1 inhibitors: effect in parental HEK293 cells; shares compounds with KCNQ2 pot; FluxOR thallium flux fluorescence; 0% = unstimulated blank wells; FluxOR signal as % of negative control (100 = no effect), % at 10 µM; actives 19% (n = 2,300); AID 2105;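 active means dye signal at least 3 control SD above or below untreated wells in both duplicates, raw fluorescence within 3, either direction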;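 further: percent is based on the flux ratio of peak minus minimum fluorescence over baseline F0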
CHO-K1 Tl ctr = alters thallium flux in parental CHO-K1 cells, KCNQ2 counter-screen. activity increase over 3SD of controls, % at 10 µM. shares compounds with KCNQ2 pot. AID 2282. FluxOR thallium flux fluorescence; zero = vehicle mean+3SD, 100% = vehicle-minus-blank window. actives 43% (n = 1,200);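 active means signal rise of at least 3 SD above the untreated control mean, in both duplicate wells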;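 further: counter screen of KCNQ2 potentiator hits so any rise reflects channel-independent effects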
KCNQ1 pot spec = tests whether KCNQ2 potentiators also act on human KCNQ1. activation over 3SD threshold, % at 10 µM. AID 2283. actives 28% (n = 1,200). shares compounds with KCNQ2 pot. CHO KCNQ1 stable, FluxOR thallium flux fluorescence; beyond 3SD, as % of vehicle-control signal;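 active means fluorescence ratio rise of at least 3 SD of vehicle wells above their mean, in both replicate wells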;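 further: 0% = vehicle mean plus 3 SD and 100% = vehicle minus unstimulated blank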
KCNQ2 pot conf = confirmation of rat KCNQ2 potassium channel potentiators. potentiation, less the hit threshold, % at 10 µM. AID 2287. shares compounds with KCNQ2 pot. CHO-KCNQ2 cells, FluxOR thallium flux fluorescence. actives 68% (n = 1,200);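 active means fluorescence ratio rising 3 SD or more over the vehicle control mean in both replicates, plus primary screen hit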;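 further: peak minus minimum thallium fluorescence divided by baseline after K/Tl stimulus; 0% = vehicle mean plus 3 SD and 100% = vehicle minus unstimulated blank difference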
Kir2-1 sel = mouse Kir2.1 off-target activity of KCNQ2 potentiators. shares compounds with KCNQ2 pot. HEK293 Kir2.1, FluxOR thallium flux fluorescence. activity over 3SD threshold, % at 10 µM. actives 2% (n = 1,200). AID 2345;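 active means fluorescence ratio rise of at least 3 SD above the vehicle-control mean, seen in both replicates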;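 further: 0% = vehicle mean plus 3 SD and 100% = vehicle minus no-stimulus blank window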
KCNQ2 W236L pot = rat KCNQ2 W236L mutant potentiation by KCNQ2 potentiators | shares compounds with KCNQ2 pot | CHO KCNQ2-W236L, automated patch clamp current | current increase over 3SD of negative controls (%), hits give high values, % at 25 µM | actives 10% (n = 940);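 active means current increase at least 3 SD of the untreated controls above them in both duplicate recordings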
An asterisk follows results filed as active. Only some compounds are listed: those with a hit (about 1.6% of all), similar ones and a draw of the others.

CNC(=O)c1c(NC(=O)c2ccc(N3C(=O)CCC3=O)cc2)sc2c1CCC(C)C2 (centres undefined) was read as KCNQ2 inh inactive and KCNQ2 pot 0.56.
`COc1cccc(C(=O)Nc2ccc(NC(C)=O)cc2)c1` gave KCNQ2 inh inactive.
For CCOC(=O)N1CCN(C(=O)c2cccc(N3C(=O)NC4CC3(C)Oc3ccccc34)c2)CC1 (centres undefined) the results were KCNQ2 inh inactive and KCNQ2 pot 2.8.
For Cc1ccc(/C=C/C(=O)c2ccccc(=O)c2O)cc1C the results were KCNQ2 inh inactive, KCNQ2 pot 6.1*, Kir21 confirm inactive, HEK293 ctr inactive, CHO-K1 Tl ctr -6, KCNQ1 pot spec -23, KCNQ2 pot conf 0.8*, Kir2-1 sel -33 and KCNQ2 W236L pot inactive.
CC1c2ccsc2CCN1S(=O)(=O)c1cccs1 (centres undefined) was read as KCNQ2 inh inactive, Kir21 confirm 57%* and HEK293 ctr inactive.
OCOCCCn1c(C2CCCN2c2nc(-c3ccc(F)cc3)cs2)nc2cc(Cl)c(N3CCCCC3)cc21 (centres undefined) was read as KCNQ2 inh inactive, KCNQ2 pot 6.9*, Kir21 confirm inactive, HEK293 ctr inactive, CHO-K1 Tl ctr 58*, KCNQ1 pot spec -18, KCNQ2 pot conf -4 and Kir2-1 sel -24.
Screening Cc1ccc(C2CC2C(=O)NNC(=S)Nc2cccc(C)c2)cc1 (centres undefined) returned KCNQ2 inh inactive, KCNQ2 pot 9.2*, Kir21 confirm inactive, HEK293 ctr inactive, CHO-K1 Tl ctr -4, KCNQ1 pot spec -12, KCNQ2 pot conf 64*, Kir2-1 sel -54 and KCNQ2 W236L pot inactive.
For CC(C)CNC(=O)COC(=O)C1c2ccccc2Oc2ccccc21 the results were KCNQ2 inh inactive and KCNQ2 pot 0.37.
Screening Cc1ccc(-c2csc3nc(SCC(=O)Nc4ccc(Cl)c(C(=O)O)c4)[nH]c(=O)c23)cc1 returned KCNQ2 inh inactive and KCNQ2 pot 1.4.
Screening Cc1ccc(C)c(NC(=O)C2CC3CCC2C3)c1 (centres undefined) returned KCNQ2 inh inactive, KCNQ2 pot 21*, Kir21 confirm inactive, HEK293 ctr inactive, CHO-K1 Tl ctr -8, KCNQ1 pot spec 1.6*, KCNQ2 pot conf 57*, Kir2-1 sel -38 and KCNQ2 W236L pot inactive.
`CCc1ccc(CNC(=O)c2ccc3nc(C4CCCCC4)oc3c2)nc1` gave KCNQ2 inh inactive, KCNQ2 pot 17*, CHO-K1 Tl ctr -11, KCNQ1 pot spec 17*, KCNQ2 pot conf 9.2*, Kir2-1 sel -45 and KCNQ2 W236L pot inactive.
CS(=O)(=O)N1CCN(c2ccccc2NC(=O)c2cccc3ccccc23)CC1 was read as KCNQ2 inh inactive.
For COc1cccc(N(C(=O)c2csnn2)C(C(=O)NC2CCCC2)c2ccccc2)c1 (centres undefined) the results were KCNQ2 inh inactive and KCNQ2 pot 0.87.
Screening CN(C)c1ccc(NC(=O)CCCc2ccccc2)cc1 returned KCNQ2 inh inactive, KCNQ2 pot 5.5*, Kir21 confirm inactive, HEK293 ctr inactive, CHO-K1 Tl ctr 13*, KCNQ1 pot spec -16, KCNQ2 pot conf -15, Kir2-1 sel -33 and KCNQ2 W236L pot inactive.
COc1cc(C(=S)N2CCOCC2)cc(OC)c1OC(=O)c1cccc(C)c1 was read as KCNQ2 inh inactive.
For COc1cccc(CC(=O)OCC(=O)N(C)CC(=O)Nc2ccc(Cl)c(C(F)(F)F)c2)c1 the results were KCNQ2 inh inactive and KCNQ2 pot 1.2.
For Cc1nn(-c2ccccc2)c(Cl)c1C(=O)OCC(=O)NCCc1ccccc1 the results were KCNQ2 inh inactive.
O=C(NC(=S)Nc1ccccn1)c1cc(-c2ccccc2)nc2ccccc12 was read as KCNQ2 inh inactive and KCNQ2 pot 1.7.
Cc1ccc(C(=O)CSc2nc(C(C)C)nc3ccccc23)cc1 was read as KCNQ2 inh inactive and KCNQ2 pot 3.9.
Screening CC(C)c1cc(CNC(=O)C2CCC(=O)N(CCc3ccc(Cl)cc3)C2)on1 (centres undefined) returned KCNQ2 inh inactive.
For CC(NC(=O)c1ccccc1F)c1nnc(SCC(=O)NC2=NCCS2)n1C (centres undefined) the results were KCNQ2 inh inactive and KCNQ2 pot 1.9.
Screening CN1CCN(CC(O)COc2ccc(Cl)cc2)CC1 (centres undefined) returned KCNQ2 inh inactive and KCNQ2 pot 0.21.
Screening O=C(CSc1ccccc1)N/N=C/c1ccccc1O returned KCNQ2 inh inactive, KCNQ2 pot 6*, Kir21 confirm inactive, HEK293 ctr inactive, CHO-K1 Tl ctr -11, KCNQ1 pot spec -14, KCNQ2 pot conf 25*, Kir2-1 sel -30 and KCNQ2 W236L pot inactive.
For Cc1ccc2nc(NC(=O)c3ccco3)sc2c1 the results were KCNQ2 inh inactive and KCNQ2 pot 0.98.
O=C(NCc1ccc2c(c1)OCO2)Nc1cccc(Cl)c1 was read as KCNQ2 inh inactive, KCNQ2 pot 21*, Kir21 confirm inactive, HEK293 ctr inactive, CHO-K1 Tl ctr -11, KCNQ1 pot spec -31, KCNQ2 pot conf 70*, Kir2-1 sel -26 and KCNQ2 W236L pot inactive.
For COc1ccc(CCNC(=O)c2ccc3ccccc3n2)cc1 the results were KCNQ2 inh inactive.
Screening C(=C\c1ccccc1)/CSc1nnc(-c2ccncc2)n1Cc1ccco1 returned KCNQ2 inh inactive.
Cc1ccc(NC(=O)c2cccc(S(=O)(=O)N(C)C3CCCCC3)c2)nc1 was read as KCNQ2 inh inactive.
O=C(Cn1ncc2c3ccccc3n(Cc3ccccc3)c2c1=O)N1CCN(c2ccccn2)CC1 was read as KCNQ2 inh inactive, KCNQ2 pot 7.5*, Kir21 confirm inactive, HEK293 ctr inactive, CHO-K1 Tl ctr -13, KCNQ1 pot spec 42*, KCNQ2 pot conf 20*, Kir2-1 sel -35 and KCNQ2 W236L pot inactive.
Screening C[n+]1ccc(C(=O)Nc2ccccc2Cl)cc1 returned KCNQ2 inh inactive and KCNQ2 pot 0.65.
O=C(c1ccc2c(c1)OCO2)C1CCCN(Cc2ccc(OC(F)F)cc2)C1 (centres undefined) was read as KCNQ2 inh inactive, Kir21 confirm inactive and HEK293 ctr 122%*.
`S=c1[nH]c2ccc(Cl)cc2[nH]1` gave KCNQ2 inh inactive and KCNQ2 pot 1.2.
For COc1ccccc1C(=O)NCCC(=O)Nc1ncccc1O the results were KCNQ2 inh inactive and KCNQ2 pot 0.03.
`COc1cccc2c1cc1c(=O)n(CC(=O)NCCCN3CCN(C)CC3)nc(C)n12` gave KCNQ2 inh inactive and KCNQ2 pot 1.1.
Screening O=C(O)CCC(=O)NCCc1cccc(Cl)c1 returned KCNQ2 inh inactive.
